# Screening results from PubChem BioAssay.
# PTAP TSG101 blk: blocks PTAP/TSG101 interaction to inhibit HIV-1 budding | Q99816 | Fluorescence polarization, FITC-PTAP peptide / Tsg101 binding | Potency, µM (doses to about 115 µM), inactives show at the highest dose activity change, negative = inhibition, hits mostly inhibitors | 340,000 tested, under 10 active; active = well fitted inhibition curve with a large enough effect in the main read-out, with a control signal flat, not every such curve was filed as active; inconclusive = small, poorly fitted or top-dose-only effect, or effect the other way, or a change in a side signal; inactive = no such curve, though single readings can be large or run the other way; note: potency is the fitted concentration of half-maximal effect; % of control where 0% means no effect
# Target sequence (Q99816 whole entry, looked up): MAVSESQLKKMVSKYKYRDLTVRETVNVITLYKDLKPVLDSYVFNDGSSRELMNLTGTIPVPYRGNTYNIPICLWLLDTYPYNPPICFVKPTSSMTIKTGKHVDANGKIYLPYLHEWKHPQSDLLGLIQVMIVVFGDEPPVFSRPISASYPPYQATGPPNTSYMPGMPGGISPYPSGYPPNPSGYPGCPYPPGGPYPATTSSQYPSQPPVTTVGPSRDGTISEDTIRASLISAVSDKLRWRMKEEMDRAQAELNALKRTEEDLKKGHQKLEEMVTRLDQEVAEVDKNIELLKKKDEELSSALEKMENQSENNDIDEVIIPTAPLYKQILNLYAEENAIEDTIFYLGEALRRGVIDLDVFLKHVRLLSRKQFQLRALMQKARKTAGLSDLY
#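 Fluorescence anisotropy tracks displacement of a FITC-tagged PTAP peptide (50 nM) from the Tsg101 binding domain (10 uM), following a 20 min room-temperature incubation at pH 7.5.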
# VDR inhibitor: inhibitors of human vitamin D receptor; AID 504847; actives 0.93% (n = 400,000); P11473; Potency, µM, inactives show max response, negative = inhibition, actives largely listed as inhibitors; VDR-SRC2-3 peptide fluorescence polarization, 2 h; note: potency is the fitted concentration of half-maximal effect; % is set by controls: 0 for no effect and ±100 for the full control effect
#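 Signal is fluorescence polarization, reporting how far test compounds block the interaction of VDR with the SRC2-3 coregulator peptide after a 2 h room-temperature incubation.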
# PLK1 PBD inh: blocks phosphopeptide binding to human PLK1 polo-box domain. P53350. Plk1 PBD binding of FITC phosphopeptide, fluorescence polarization. Potency, µM, inactives show max response, negative = inhibition, actives largely listed as inhibitors. actives 2.8% (n = 360,000). AID 720504; note: potency is the fitted concentration of half-maximal effect; series mostly up to about 57 µM; % is set by controls: 0 for no effect and ±100 for the full control effect; nearly all actives have a fitted effect of over 65% in size
# uPA generation: blocks generation of uPA at the cell surface; actives 0.31% (n = 330,000); Potency, µM (doses to about 38.3 µM), for the others: at the highest dose activity change, negative = inhibition, most hits filed as inhibitors; AID 540303; cell surface uPA generation assay, qHTS; active = well fitted inhibition curve with a large enough effect; inconclusive = small, poorly fitted or top-dose-only effect; inactive = no such curve, though single readings can be large or run the other way; tested in mouse RAW 264.7 cells; note: potency is the fitted concentration of half-maximal effect; % is set by controls: 0 for no effect and ±100 for the full control effect; nearly all actives have a fitted effect of over 55% in size
# TSHR antagonist: antagonists of human thyroid stimulating hormone receptor | TSHR-expressing cells, TSH-stimulated cAMP HTRF, 2 h; hits give low values | AID 504810 | P16473 | activity change, negative = inhibition, % at 11.5 µM | actives 0.2% (n = 330,000);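 active = activity change below a set negative limit, meaning inhibition stronger than a set level, cut at about -70% in these data; inconclusive = activity change between two set negative limits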; note: % is set by controls: 0 for no effect and ±100 for the full control effect
#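 Inhibition of cAMP made by TSHR-expressing cells under TSH stimulation (4nM final, EC80; 2 h, 37 deg C) is quantified with a one-step lysis HTRF kit, anti-cAMP cryptate versus cAMP-d2.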
# * = called active by the depositor; ? = inconclusive; nt = not tested or not shown; ! = not confirmed by another sample. Shown are actives, neighbours in structure and some others; about 3.1% of the full set was active somewhere. Unless noted, calls come from the whole dose curve; as a rule, active = well fitted curve in the direction sought with a large enough effect; inconclusive = small, poorly fitted or top-dose-only effect, or another doubt; inactive = no such curve, though single readings can be large; an effect the other way counts as inactive or inconclusive.
SMILES,PTAP TSG101 blk,VDR inhibitor,PLK1 PBD inh,uPA generation,TSHR antagonist
C=CCc1cc(C=C2C(=O)NC(=O)NC2=O)cc(OC)c1OCc1ccc(C(=O)O)cc1,-1%,89µM*,12µM*,14%,6
CC(=O)c1ccc(OC(C)C)c(Cc2c(O)[nH]c(=S)[nH]c2=O)c1,-5%,?,?,22%,7
Cc1ccc(Nc2nc(N)nc(CCl)n2)c(C)c1,-8%,-8%,-11%,4µM*,7
COC(=O)C1=C(c2ccc(-c3ccccc3)c(F)c2)C[C@@H]2CC[C@H]1N2C(=O)NC(C)C,-1%,4%,-4%,?,-93*
CC(=O)[C@H]1CCC2C3CC[C@H]4C[C@@H](O)CC[C@]4(C)C3CC[C@@]21C (some centres undefined),-1%,-7%,2%,-5%,-10
CC(=O)OC1CC(OC(C)=O)[C@]2(C)C(CC(OC(C)=O)[C@]3(C)C2CC[C@@]2(C)C(c4ccoc4)C[C@H]4O[C@]432)C1(C)C (some centres undefined),nt,1%,nt,nt,nt
O=C1C=CC(=O)c2c1ccc1c2ccc2ccccc21,nt,3.2µM*,nt,nt,nt
Cc1c(F)c(F)c(COC(=O)C2C(/C=C(\Cl)C(F)(F)F)C2(C)C)c(F)c1F (centres undefined),nt,-4%,nt,nt,nt
C=CCN1CC[C@@]23c4c5ccc(O)c4O[C@H]2/C(=N\N=C2/CC[C@@]4(O)[C@H]6Cc7ccc(O)c8c7[C@@]4(CCN6CC=C)[C@@H]2O8)CC[C@]3(O)[C@@H]1C5,nt,-6%,nt,nt,nt
COc1cc(C(C)=O)ccc1OC(=O)N(C)c1ccccc1,-5%,-4%,-7%,10%,-122*
Cc1ccc(Sc2ccc(C=C3C(=O)N(C)C(=O)N(C)C3=O)o2)cc1,0%,?,0.53µM*,0%,28
Cc1ccc(N2C(=O)NC(=O)/C(=C/c3cnn(-c4ccc(C)cc4)c3)C2=O)cc1,4%,?,1.2µM*,0%,-7
CCN(CC)C(=O)Cn1cc(C=C2C(=O)N(C)C(=O)N(C)C2=O)c2ccccc21,?,-8%,30µM*,9%,1
C[C@H](CCC(=O)OCc1cn(CC(=O)c2ccc(O)cc2)nn1)C1CC[C@H]2[C@@H]3CC[C@@H]4C[C@H](O)CC[C@]4(C)[C@H]3C[C@H](O)[C@]12C (some centres undefined),-4%,-10%,-11%,?,nt
Cc1ccccc1NC(=O)CCl,0%,-27%,-6%,?,4
COc1ccc(CN2CCCC(C(=O)c3cccc(Cl)c3)C2)cc1 (centres undefined),2%,0%,-1%,?,1
Cc1nccc2c1[nH]c1ccccc12,-5%,0%,1%,-11%,-5
Cc1c(C=O)c2ccccc2n1Cc1cccc(F)c1,1%,20µM*,?,0%,2
CCN(CC)c1ccc(/C=C2\C(=O)NC(=O)N(Cc3ccco3)C2=O)cc1,5%,?,?,4%,1
COc1ccc(Cl)cc1NC(=O)CCn1c(=O)oc2ccccc21,0%,-3%,?,3%,-7
CCCN1CCc2cccc3c2C1Cc1ccc(O)c(O)c1-3 (centres undefined),nt,-1%,nt,nt,nt
O=C(CCl)c1ccc(Oc2ccc(C(=O)CCl)cc2)cc1,nt,7.1µM*,nt,nt,nt
O=C(Nc1ccc(Oc2ccc(Cl)cc2)c(Cl)c1)c1cc(I)cc(I)c1O,0%,?,?,4%,-94*
CCNC(=S)NCCC1=c2ccccc2=N/C1=C\c1c(O)n(C)c(=O)n(C)c1=O,0%,32µM*,1.1µM*,?,-6
O=C1NC(=O)N(Cc2cccs2)C(=O)/C1=C/c1ccc(N2CCOCC2)cc1,-2%,?,3µM*,1%,13
SMILES,PTAP TSG101 blk,VDR inhibitor,PLK1 PBD inh,uPA generation,TSHR antagonist
COc1ccc(NC(=O)N2CC3(CCN(C(=O)Oc4ccccc4)CC3)C2)cc1,nt,8%,nt,nt,nt
COc1ccc(OCCOc2cccc(C=C3C(=O)NC(=O)NC3=O)c2)cc1,nt,nt,nt,nt,-9
CCOC(=O)C(SP(=S)(OC)OC)c1ccccc1 (centres undefined),nt,3.5µM*,nt,nt,nt
COCc1cc(C)c(C#N)c(=S)[nH]1,-5%,3%,27µM*,5%,-1
CN1C(=O)NC(=O)/C(=C/c2ccc(C(=O)O)cc2)C1=O,-3%,?,12µM*,0%,6
Cc1ccc(Cl)cc1NC(=O)CC(O)(C(F)(F)F)C(F)(F)F,-5%,-5%,-7%,?,-24
O=c1cc(C(F)(F)F)c2cc3c4c(c2o1)CCCN4CCC3,?,-11%,1.2µM*,-3%,12
COC(=O)C1=C(c2ccc(F)cc2OCc2ccccc2)C[C@@H]2CC[C@H]1N2C(=O)NCc1cccc(F)c1,-5%,?,21µM*,4%,-27
CC(C)c1ccc(N2C(=O)NC(=O)/C(=C/C=C/c3ccco3)C2=O)cc1,7%,-13%,0.67µM*,-12%,0
COc1cc2c(c(OC)c1OC)-c1ccc(O)c(=O)cc1[C@@H](NC(C)=O)CC2,-4%,-17%,1%,8.9µM*,6
O=C1NC(=S)NC(=O)C1C(=O)Nc1ccccc1,nt,-22%,nt,nt,nt
CN1C(=O)CCS(=O)(=O)[C@@H]1c1ccc(Cl)cc1,nt,0%,nt,nt,nt
Cc1cccc(-n2c(O)c(/C=C/C=Nc3ccccc3)c(=O)[nH]c2=O)c1,37%,9%,51%,4%,14
Cc1ccsc1-c1nc(CSCC(=O)N2CCN(c3ccccc3)CC2)c(C)o1,0%,-7%,-11%,?,-71*
CCc1ccc(N2C(=O)NC(=O)/C(=C\C=C\c3ccco3)C2=O)cc1,3%,?,1.3µM*,8.9µM*,12
CC([C@H](O)c1ccccc1)N(C)C (some centres undefined),nt,8%,nt,nt,nt
OC12C3C4CC5C6C4C1C6C(C53)N2CCc1cccc(F)c1 (centres undefined),nt,12%,nt,nt,nt
C[C@@H]1O[C@H](O[C@@H]2CC[C@@]3(C=O)[C@H]4CC[C@@]5(C)[C@@H](C6=CC(=O)OC6)CC[C@@]5(O)[C@@H]4CC[C@]3(O)C2)C[C@H](O)[C@@H]1O,nt,-11%,nt,nt,nt
COc1ccccc1CN1CC[C@@]2(CCCN(C(=O)Oc3ccccc3)C2)C1,nt,0%,nt,nt,nt
O=C(Nc1ccc(Br)cc1)c1cc(Br)cc(Br)c1O,nt,56µM*,nt,nt,nt
CCCOc1ccc(C(C)=O)cc1Cc1c(O)[nH]c(=S)[nH]c1=O,2%,?,30µM*,1%,25
C=CCc1cc(C=C2C(=O)N(C)C(=O)N(C)C2=O)cc(OCC)c1OCc1ccccc1,0%,?,7.5µM*,0%,-10
COC(=O)C1=C(c2ccc(F)cc2OCc2ccccc2)C[C@@H]2CC[C@H]1N2C(=O)NCc1ccccc1,-5%,14%,-15%,?,2
CC(=O)OC1CC2C(C)(C)C(=O)C=C[C@]2(C)C2CC[C@]3(C)C(=CC(=O)OC3c3ccoc3)[C@]12C (some centres undefined),nt,20µM*,nt,nt,nt
COc1cc(/C=C2\C(=O)NC(=O)N(c3ccc(C)cc3)C2=O)cc(OC)c1O,-1%,-28%,?,-27%,-11
